Calls of active or inactive are those of the source.
Key:
[1] = E. coli DRC41 culture turbidity changes, primary screen, E. coli filamentation inducer project, strain DRC41, OD650, 48 h (AID 1152);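 further: E. coli MC1000 strain DRC41 lacking acrAB efflux pump and sulA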; conditions: E. coli DRC41 (acrAB sulA), higher = more signal, called active from +8 up or from −8 down
[2] = small-molecule binders of probe aLefty1, primary screen, biochemical, small-molecule microarray, 635/667 nm fluorescence (AID 1153); conditions: higher = more signal;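 further: score merges spot fluorescence with signal-to-noise ratio from the scanned slide images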
[3] = PSAC antagonists in infected red cells, primary screen, cell-based, P. falciparum Indochina, OD700, 1 h (AID 1154); conditions: P. falciparum Indochina infected RBC osmotic lysis, higher = more signal, called active from +8 up or from −8 down
[4] = PSAC antagonists in infected red cells, primary screen, cell-based, P. falciparum Indochina, OD700, 2 h (AID 1155);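 further: lysis reports solute entry through the parasite surface anion channel PSAC; channel blockers reduce lysis of infected cells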; conditions: P. falciparum Indochina infected erythrocytes, osmotic lysis OD700; higher = more signal, called active from +8 up or from −8 down
[5] = osmotic lysis modulators in infected erythrocytes, primary screen, PSAC antagonist project, cell-based, P. falciparum Indochina, OD700, 3 h (AID 1156); conditions: higher = more signal, called active from +8 up or from −8 down
[6] = PSAC antagonists in infected red cells, primary screen, cell-based, P. falciparum Indochina, OD700, 18 h (AID 1157); conditions: P. falciparum Indochina infected erythrocytes, osmotic lysis OD700, 18 h; higher = more signal, called active from +8 up or from −8 down
[7] = modulators of S6 phosphorylation in cells, primary screen, cell-based, A549, cytoblot, luminescence, serum-stimulated (AID 1158); conditions: A549 phospho-S6 cytoblot, 5 h, higher = more signal;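 further: serum-stimulated A549 lung adenocarcinoma cells; signal is phosphorylated S6 detected by cytoblot immunostaining with HRP secondary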
[8] = target: NADPH oxidase 2 (Homo sapiens) (UniProt P04839); experiment: NOX2-dependent H2O2 signal modulators, primary screen, NOX inhibitor project, cell-based, HEK293-NOX2, PMA-stimulated, Amplex Red fluorescence (AID 1159); conditions: 45 min, higher = more signal, called active from +8 up or from −8 down; further: test concentration not given here
[9] = target: NADPH oxidase 4 (Homo sapiens) (UniProt Q9NPH5); experiment: NOX4-dependent H2O2 signal modulators, primary screen, NOX inhibitor project, cell-based, HEK293-NOX4, tetracycline-induced, Amplex Red fluorescence (AID 1160); conditions: 45 min, higher = more signal, called active from +8 up or from −8 down
[10] = target: NADPH oxidase 5 (Homo sapiens) (UniProt Q96PH1); experiment: NOX5-dependent H2O2 signal modulators, primary screen, NOX inhibitor project, cell-based, HEK293-NOX5, Amplex Red fluorescence (AID 1161); conditions: HEK293-NOX5, ionomycin, 45 min, higher = more signal
Chain of NADPH oxidase 5 (Homo sapiens) (Q96PH1 whole entry, looked up): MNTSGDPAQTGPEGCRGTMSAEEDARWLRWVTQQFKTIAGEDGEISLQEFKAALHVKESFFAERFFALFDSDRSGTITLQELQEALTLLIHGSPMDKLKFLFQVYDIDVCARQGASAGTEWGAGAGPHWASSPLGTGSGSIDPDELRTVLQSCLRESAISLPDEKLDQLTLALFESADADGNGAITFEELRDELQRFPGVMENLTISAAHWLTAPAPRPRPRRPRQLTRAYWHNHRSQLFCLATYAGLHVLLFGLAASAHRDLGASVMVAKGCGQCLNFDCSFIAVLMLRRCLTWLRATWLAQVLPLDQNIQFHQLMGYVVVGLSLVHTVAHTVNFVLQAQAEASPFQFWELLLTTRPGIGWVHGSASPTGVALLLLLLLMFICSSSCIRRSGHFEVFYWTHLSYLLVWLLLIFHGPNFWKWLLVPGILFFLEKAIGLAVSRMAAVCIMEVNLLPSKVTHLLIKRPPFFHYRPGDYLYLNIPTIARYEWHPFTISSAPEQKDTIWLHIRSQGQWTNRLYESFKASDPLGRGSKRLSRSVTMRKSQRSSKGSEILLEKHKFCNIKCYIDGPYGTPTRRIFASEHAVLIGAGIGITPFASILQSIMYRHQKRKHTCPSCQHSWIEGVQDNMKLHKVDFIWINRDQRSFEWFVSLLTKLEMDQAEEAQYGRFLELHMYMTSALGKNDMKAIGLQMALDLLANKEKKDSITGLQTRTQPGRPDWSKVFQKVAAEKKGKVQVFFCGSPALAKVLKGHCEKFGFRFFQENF

Chain of NADPH oxidase 2 (Homo sapiens) (P04839 whole entry, looked up): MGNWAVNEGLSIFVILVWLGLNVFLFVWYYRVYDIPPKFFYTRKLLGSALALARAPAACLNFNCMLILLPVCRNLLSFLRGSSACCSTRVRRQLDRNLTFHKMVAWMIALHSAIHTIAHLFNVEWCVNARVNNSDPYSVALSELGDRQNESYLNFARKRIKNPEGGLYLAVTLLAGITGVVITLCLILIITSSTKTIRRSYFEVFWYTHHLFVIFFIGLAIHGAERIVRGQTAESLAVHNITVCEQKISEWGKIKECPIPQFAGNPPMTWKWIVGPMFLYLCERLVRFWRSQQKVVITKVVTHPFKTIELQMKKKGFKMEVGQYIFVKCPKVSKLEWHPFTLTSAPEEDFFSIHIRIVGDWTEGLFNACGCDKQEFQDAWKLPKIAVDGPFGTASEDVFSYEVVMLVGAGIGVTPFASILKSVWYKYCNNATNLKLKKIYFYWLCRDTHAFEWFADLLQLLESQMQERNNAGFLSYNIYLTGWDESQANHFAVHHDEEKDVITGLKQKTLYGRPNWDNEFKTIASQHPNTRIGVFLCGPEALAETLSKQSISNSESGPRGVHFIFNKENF
Chain of NADPH oxidase 4 (Homo sapiens) (Q9NPH5 whole entry, looked up): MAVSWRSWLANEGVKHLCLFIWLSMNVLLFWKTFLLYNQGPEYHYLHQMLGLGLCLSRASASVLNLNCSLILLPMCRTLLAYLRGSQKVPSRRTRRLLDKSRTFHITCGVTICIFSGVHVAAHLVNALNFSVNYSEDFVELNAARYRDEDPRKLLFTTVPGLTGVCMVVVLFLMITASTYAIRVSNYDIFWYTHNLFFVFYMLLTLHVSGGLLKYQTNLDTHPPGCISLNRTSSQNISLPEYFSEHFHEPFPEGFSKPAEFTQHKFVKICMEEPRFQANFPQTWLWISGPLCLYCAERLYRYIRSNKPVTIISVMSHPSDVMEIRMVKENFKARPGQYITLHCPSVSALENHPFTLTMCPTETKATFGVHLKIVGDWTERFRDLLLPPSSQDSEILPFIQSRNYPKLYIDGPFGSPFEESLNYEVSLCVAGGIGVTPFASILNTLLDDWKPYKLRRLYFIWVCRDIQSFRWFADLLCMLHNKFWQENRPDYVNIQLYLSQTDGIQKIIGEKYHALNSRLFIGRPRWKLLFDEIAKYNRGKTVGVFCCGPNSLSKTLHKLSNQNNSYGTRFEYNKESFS

O=C1C2C=CC(C(O)c3ccc(B(O)O)cc3)N(Nc3ccc([N+](=O)[O-])cc3)C2C(=O)N1c1ccccc1 (stereo not given)
z-score [1]: -1.07 (inactive) | composite z-score [2]: 0.363 | z-score [3]: 2.01 (inactive) | z-score [4]: 1.21 (inactive) | z-score [5]: 0.136 (inactive) | z-score [6]: 0.606 (inactive) | z-score [7]: -0.537 | z-score [8]: -1.73 (inactive) | z-score [9]: -0.374 (inactive) | z-score [10]: -3.79

O=C1O[C@H](c2ccccc2)[C@H](c2ccccc2)N2[C@H]1[C@@H](C(=O)Nc1nc3ccccc3s1)[C@]1(C(=O)Nc3ccc(C#CC4=CCCCC4)cc31)[C@H]2c1ccc(OCCO)cc1
z-score [1]: -0.199 (inactive) | composite z-score [2]: 0.46 | z-score [3]: 2.54 (inactive) | z-score [4]: 1.62 (inactive) | z-score [5]: 1.44 (inactive) | z-score [6]: 1.2 (inactive) | z-score [7]: -0.686 | z-score [8]: 1.92 (inactive) | z-score [9]: 0.266 (inactive) | z-score [10]: 0.0146

COCCOC(=O)N1C(=O)[C@@]2(c3cc(C#Cc4ccc(OC)cc4)ccc31)[C@H](c1ccc(O)cc1)N1[C@H](c3ccccc3)[C@H](c3ccccc3)OC(=O)[C@H]1[C@@H]2C(=O)N1CCN(c2ncccn2)CC1
z-score [1]: 0.714 (inactive) | composite z-score [2]: -0.0601 | z-score [3]: 1.45 (inactive) | z-score [4]: 0.876 (inactive) | z-score [5]: -0.969 (inactive) | z-score [6]: 0.59 (inactive) | z-score [7]: -0.63 | z-score [8]: 1.87 (inactive) | z-score [9]: -1.34 (inactive) | z-score [10]: -0.0267

CN(C)CCCCCCNC(=O)[C@@H]1C[C@@H]2C(=O)N[C@@H](Cc3ccccc3)C(=O)N2[C@@H]1c1cccc(OCCO)c1
z-score [1]: 0.392 (inactive) | composite z-score [2]: 0.073 | z-score [3]: 3.81 (inactive) | z-score [4]: 0.415 (inactive) | z-score [5]: 0.407 (inactive) | z-score [6]: 0.154 (inactive) | z-score [7]: -0.243 | z-score [8]: 1.08 (inactive) | z-score [9]: 1.4 (inactive) | z-score [10]: 1.4

C=CC[C@@]1(C(=O)NCc2ccccc2)N=C(c2ccc(OCCCO)cc2)O[C@@H]1c1ccccc1CN=[N+]=[N-]
z-score [1]: -1.52 (inactive) | composite z-score [2]: 0.791 | z-score [3]: 24 (active) | z-score [4]: 8.62 (active) | z-score [5]: 2.14 (inactive) | z-score [6]: 1.15 (inactive) | z-score [7]: -0.387 | z-score [8]: -1.15 (inactive) | z-score [9]: -0.499 (inactive) | z-score [10]: 0.694

COCC1=C([C@H](O)CCc2ccccc2)[C@H](CO)[C@@H]2C(=O)N(Cc3ccccc3)C(=O)[C@@H]2C1
z-score [1]: 1.72 (inactive) | composite z-score [2]: -0.194 | z-score [3]: 15.3 (active) | z-score [4]: 2.04 (inactive) | z-score [5]: 0.23 (inactive) | z-score [6]: 0.477 (inactive) | z-score [7]: 0.24 | z-score [8]: -0.543 (inactive) | z-score [9]: 0.21 (inactive) | z-score [10]: -0.0312

C=C[C@H](OC)[C@@H](OC(=O)Nc1ccc(SC)cc1)c1ccc(OCCO)cc1
z-score [1]: -0.356 (inactive) | composite z-score [2]: -0.101 | z-score [3]: 26 (active) | z-score [4]: 15.7 (active) | z-score [5]: 2.51 (inactive) | z-score [6]: 1.82 (inactive) | z-score [7]: 0.306 | z-score [8]: 0.228 (inactive) | z-score [9]: 0.103 (inactive) | z-score [10]: 0.99

O=C1C2C=CC(C(O)C3CC=CCC3)N(n3cnnc3)C2C(=O)N1Cc1ccccc1 (stereo not given)
z-score [1]: -1.37 (inactive) | composite z-score [2]: 0.0455 | z-score [3]: 1.36 (inactive) | z-score [4]: 0.585 (inactive) | z-score [5]: 0.576 (inactive) | z-score [6]: 0.388 (inactive) | z-score [7]: -0.792 | z-score [8]: -0.621 (inactive) | z-score [9]: -1.61 (inactive) | z-score [10]: -1.34

C=C[C@@H](C)[C@@H](OC(=O)Nc1ccc(OC)cc1)c1ccc(O)c2ccccc12
z-score [1]: 0.0598 (inactive) | composite z-score [2]: -0.0222 | z-score [3]: 2.46 (inactive) | z-score [4]: 0.661 (inactive) | z-score [5]: 0.0162 (inactive) | z-score [6]: 0.354 (inactive) | z-score [7]: 0.382 | z-score [8]: -5.9 (inactive) | z-score [9]: -1.81 (inactive) | z-score [10]: -0.437

[N-]=[N+]=NCc1ccccc1C[C@]1(C(=O)N2CCOCC2)N=C(c2ccc(OCCCO)cc2)O[C@H]1c1ccccc1
z-score [1]: 1.07 (inactive) | composite z-score [2]: 0.208 | z-score [3]: 29.4 (active) | z-score [4]: 24.2 (active) | z-score [5]: 0.785 (inactive) | z-score [6]: 1.5 (inactive) | z-score [7]: 1.57 | z-score [8]: -1.95 (inactive) | z-score [9]: -0.399 (inactive) | z-score [10]: -1.32

CCN(CC)c1ccc(N2CC=CC34O[C@@H]5C=CCCOC(=O)C5[C@H]3C(=O)N(CCCO)[C@@H]4C2=O)cc1 (stereo not given in full)
z-score [1]: 1.44 (inactive) | composite z-score [2]: -0.28 | z-score [3]: 0.555 (inactive) | z-score [4]: -0.829 (inactive) | z-score [5]: -0.305 (inactive) | z-score [6]: -1.15 (inactive) | z-score [7]: 1.09 | z-score [8]: -0.0899 (inactive) | z-score [9]: -1.23 (inactive) | z-score [10]: 0.374

C=CCN1C(=O)[C@]2(Cc3ccccc31)N=C(c1ccc(OCCCO)cc1)O[C@@H]2c1ccccc1
z-score [1]: -3.11 (inactive) | composite z-score [2]: 0.165 | z-score [3]: 26 (active) | z-score [4]: 19.4 (active) | z-score [5]: 1.09 (inactive) | z-score [6]: 3.1 (inactive) | z-score [7]: 0.253 | z-score [8]: -1.42 (inactive) | z-score [9]: 0.273 (inactive) | z-score [10]: -0.785

C=C(C)[C@@H]1CC=C(C(O)C2C=CC3C(=O)N(Cc4ccccc4)C(=O)C3N2n2cnnc2)CC1 (stereo not given in full)
z-score [1]: -1.05 (inactive) | composite z-score [2]: 0.298 | z-score [3]: 1.48 (inactive) | z-score [4]: -0.289 (inactive) | z-score [5]: 1.28 (inactive) | z-score [6]: -1.38 (inactive) | z-score [7]: 1.65 | z-score [8]: -3.5 (inactive) | z-score [9]: -2.39 (inactive) | z-score [10]: -3.6
